Laboratory results: PubChem BioAssay (NCI)
About 83,000 compounds went through this panel and 20% of them were active in at least one assay; those are over-represented in the sample as a whole.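 Testing used 96-well plates and a 48-hour single-concentration exposure. Example: -40 means 40% of the starting cells died.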 A number with no mark means an inactive call. Active and inactive are the calls of the source. How the source made its calls: active means growth percent below 10; inactive means the rest.

tested on: HL-60(TB) leukemia; assay: NCI-60 one-dose screen, 48 h (100 = growth as untreated, 0 = no growth, -100 = all killed); conditions: 10 µM unless noted

Row | Compound | growth
1 | C=C1C(=O)O[C@H]2[C@H](O)[C@@H](C)CCC/C(C)=C/CC[C@@]3(C)O[C@@H]3C[C@@H]12 | 92.5%
2 | CC(=O)CC(=O)N(C)C | 114%
3 | CCC(C)C1NC(=O)C(CCCCN)NC(=O)C(CCCCN)NC(=O)C(CC(C)C)NC(=O)C(CCCCN)NC(=O)C(C(C)CC)NC(=O)C(C(C)C)NC(=O)C(C(C)CC)NC(=O)C(CCCCN)NC(=O)C(CCCCN)NC(=O)C(C)NC(=O)C(CCCCN)NC(=O)C(CC(C)C)NC1=O (stereo not given) | -35.2% (active)
4 | COC1OCC(OS(=O)(=O)c2ccc(C)cc2)C(OC(=O)c2ccccc2)C1OC(=O)c1ccccc1 (stereo not given) | 25.4%
5 | CC/C(=C(\c1ccc(OCCN2CCCCCCC2)cc1)c1ccc(OC(=O)C2CCCCC2)cc1)c1ccc(Cl)cc1 | 77.8%
6 | Cn1cc(-c2nc(-c3cn(C)c4ncccc34)cs2)c2cc(F)ccc21 | 30.7%
7 | COc1ccc(C2CC(c3cccs3)=NN2c2ccc(S(N)(=O)=O)cc2)cc1 (stereo not given) | 73.7%
8 | O=C(C[C@@H](C(=O)NCc1cccc(C(F)(F)F)c1)N1C(=O)[C@@H](N2C(=O)OC[C@@H]2c2ccccc2)[C@H]1/C=C/c1ccccc1)NC1CCN(Cc2ccccc2)CC1 | 55.3%
9 | Cc1nc2sc(C(=O)Nc3ccccc3Cl)c(N)c2cc1C(C)O (stereo not given) | 58.8%
10 | O=C(/C=C/c1ccc(Cl)cc1)c1cccc(OCCCOc2cccc(C(=O)/C=C/c3ccc(Cl)cc3)c2)c1 | 96.2%
11 | COc1cccc(C2CC(=O)Nc3cc4c(cc32)OCO4)c1OC (stereo not given) | 93.7%
12 | O=C(Cc1nc2cc(Cl)c(Cl)cc2nc1CC(=O)c1cccnc1)c1cccnc1 | 39.6%
13 | Cc1cc(NCCCN(C)C)c2ccc3c(ccc4c(NCCCN(C)C)cc(C)nc43)c2n1 | -60.2% (active)
14 | C/C(=C\CCc1ccoc1)CC/C=C(\C)CCCN1CCSCC1 | 73.9%
15 | COc1ccc(/C=C2\Oc3cc(OCCN4CCCC4)ccc3C2=O)c(OC)c1 | 75.6%
16 | COc1cc2c(cc1OC)C(Sc1ccc(Cl)cc1)c1c(nc(N)c(C#N)c1N)O2 (stereo not given) | -25.1% (active)
17 | O=c1cc/c(=N\Nc2ccccc2)c(=O)/c1=N/Nc1ccccc1 | 138%
18 | COC(CCP(=O)(c1ccccc1)c1ccccc1)(C(=O)c1ccccc1)c1ccccc1 (stereo not given) | 7.75% (active)
19 | Clc1cccc(Cl)c1C(Nc1nc2ccccc2s1)Nc1nc2ccccc2s1 | 105%
20 | N#Cc1c(NC(=O)c2ccco2)[n+]([O-])c2cc(F)c(F)cc2[n+]1[O-] | 38%

Row | Compound | growth
21 | CC1SC(c2ccccc2O)N(NC(=O)CCC(=O)c2nc3ncccc3[nH]2)C1=O (stereo not given) | 101%
22 | CC(C)(C)CC(C)(C)NCc1cc(C(C)(C)C)cc(CNC(C)(C)CC(C)(C)C)c1O | -33.8% (active)
23 | O=C(CCN1CCCC1)Nc1ccc2c(NCc3ccccc3)c3ccccc3nc2c1 | -40.8% (active)
24 | Cc1nc2sc(C(=O)Nc3cccc4ccccc34)c(N)c2cc1C(C)O (stereo not given) | -24.1% (active)
25 | CS(=O)(=O)Nc1cc(-c2ccc3ncnc(Nc4ccc5c(cnn5Cc5cccnc5)c4)c3c2)cnc1Cl | 33.6%
26 | CCCCN(CCCC)CCCN=c1nc2c(c(N)n1-c1ccccc1)c(=S)n(-c1ccccc1)c(=S)n2-c1ccccc1 | -74.8% (active)
27 | CC(C)c1[nH]nc2c(NCc3ccc(-c4ccccn4)cc3)nc(SCCN(C)C)nc12 | -16.4% (active)
28 | O=C1C=CC(=O)N1CCCCCCCCCCN1C(=O)C=CC1=O | 12.2%
29 | C[C@]12CC[C@H]3[C@@H](CC[C@H]4C[C@@H](O)CC[C@@]43C)[C@@H]1CC(=O)C2 | 83%
30 | CC(C)(C)c1nc(-c2ccc(O)c(O)c2)cs1 | -5.29% (active)
31 | COc1ccc(N/N=C/c2cn(-c3ccc(C(=O)O)cc3)nc2-c2cc3ccccc3oc2=O)cc1 | 8.19% (active)
32 | COc1cc(F)c(/C=C/c2cc(/C=C/c3cc(OC)c(OC)cc3F)on2)cc1OC | 85.2%
33 | N=S(c1ccccc1[N+](=O)[O-])c1ccccc1[N+](=O)[O-] | 10.1%
34 | CCN(CC)CC(O)c1cc(-c2ccc(Cl)cc2)nc2c(C)c(Cl)ccc12 (stereo not given) | -71.5% (active)
35 | CC(C)C(NC(=O)C1(NC(=O)OCc2ccccc2)CCCC1)C(=O)O (stereo not given) | 90.8%
36 | COc1ccc(N(c2nc(-c3ccc([N+](=O)[O-])cc3)cs2)C(C)C)cc1 | 90.1%
37 | C[C@@H](c1ccc2c(c1)[nH]c1ccc(Cl)cc12)c1nc2ccc(Cl)cc2[nH]1 | 0.0537% (active)
38 | O=C1C=C(Nc2ccc([N+](=O)[O-])cc2)c2ccccc2C1=O | 3.59% (active)
39 | N#Cc1c(-c2ccccc2)nc(SCC(=O)N2CCOCC2)[nH]c1=O | 55.9%
40 | COc1cc(-c2nn3c(/C=C4/C(=O)Nc5ccccc54)c(-c4ccc(C)cc4)nc3s2)cc(OC)c1OC | 34.8%
